Bioassay records as filed in PubChem BioAssay.
aSyn UTR inh = 5' untranslated region of α-synuclein, MLPCN primary screen | alpha-synuclein 5'UTR reporter, inhibitor activity | inhibition, % (tested at 7.5 µM) | 300,000 compounds, 0.82% hits; in the data active means inhibition above about 60%;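 further: H4 neuroglioblastoma cells stably carrying SNCA 5'UTR luciferase fusion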
697 NFkB inh = lowers PMA/ionomycin-induced NF-kB signal in 697 B cells; 697 B-cell NF-kB luciferase reporter, 16 h; inhibition, % at 4 µM; 330,000 compounds, 0.33% hits; in the data active means inhibition above about 35%
Jurkat NFkB inh = inhibitors of the PMA/ionomycin-induced NF-kB reporter in Jurkat cells; PMA/ionomycin-induced NF-kB luciferase reporter, luminescence; inhibition, % at 4 µM; 330,000 compounds, 0.53% hits; in the data active means inhibition above about 50%
CSC inhib = blocks cancer stem cells; cancer stem cell-like cells viability, luminescence; inhibition, % at 7.5 µM; 300,000 compounds, 1.1% hits; AID 2717; in the data active means inhibition above about 75%; tested in HMLE shEcad cells
Gli-Sufu antag = blocks Gli-Sufu signaling in a luciferase reporter. Sufu-KO-LIGHT fibroblasts, Gli luciferase reporter luminescence. inhibition, % at 5 µM. 340,000 compounds, 0.74% hits;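 active means inhibition above about 55%, limit read from the data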
Mdm2-MdmX inh = human Mdm2/MdmX binding inhibition. O15151+Q00987. SaOS-2 split-luciferase Mdm2/MdmX complementation, luminescence. inhibition, % at 8 µM. 330,000 compounds, 3% hits. AID 485346;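 active means inhibition of at least 50% at 8 µM in the primary screen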
Gli antag conf = Gli-SUFU antagonism confirmation, single concentration; Sufu-KO-LIGHT cells, Gli luciferase reporter, luminescence; inhibition, % at 5 µM; 2,500 compounds, 40% hits; shares compounds with Gli-Sufu antag;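 active means mean inhibition at 5 µM reaching about 45%, limit read from the data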
SufuKO cytotox = cytotoxic in Gli-SUFU antagonist counter-screen. Sufu-KO-LIGHT cells cytotoxicity, ATP luminescence. cytotoxicity, % at 5 µM. 2,500 compounds, 32% hits. shares compounds with Gli-Sufu antag;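 active means mean cytotoxicity at 5 µM above about 25%, limit read from the data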;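 further: cells exposed to compound overnight for roughly 16 to 18 hours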
Wnt3a counter = inhibits Wnt3a reporter, counter-screen for Gli-SUFU antagonists | shares compounds with Gli-Sufu antag | Wnt-LIGHT cells, Wnt3a-driven luciferase reporter, luminescence | 2,500 compounds, 20% hits | AID 651995 | inhibition, % at 6.25 µM;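 active means mean inhibition above about 25%, limit read from the data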
Large screens that a line does not name were inactive (follow-up assays come after a bar, where shown). Shown are actives, neighbours in structure and some others; about 4.5% of the full set was active somewhere.

CC(=O)c1cc(-c2ccccc2)n(CCC(=O)NC2CCCCCCC2)c1C	Gli-Sufu antag 70 | Gli antag conf inactive | SufuKO cytotox inactive | Wnt3a counter inactive
CCOc1ncccc1C(=O)Nc1cc(S(=O)(=O)N2CCCCCC2)ccc1OC	none (no result: aSyn UTR inh, CSC inhib)
C[C@@H]1COC(=O)[C@H](NC(=O)OCC2c3ccccc3-c3ccccc32)C/C=C\C[C@@H](CC(=O)N(CCO)Cc2ccccc2)C(=O)N1	Gli-Sufu antag 55 (no result: aSyn UTR inh, CSC inhib) | Gli antag conf 48 | SufuKO cytotox 30 | Wnt3a counter inactive
CCC(C)[C@H](NC(=O)C1CC(=O)N(c2ccc(OC)cc2)C1)C(=O)NC1CCCC1 (some centres undefined)	none
COc1ccc(C(=O)NC(Cn2ccnc2)C(C)(C)C)cc1OC1CCN(C(C)C)CC1 (centres undefined)	none
CC1Cc2ccccc2N1C(=O)c1ccc(F)c(S(=O)(=O)N2CCOCC2)c1 (centres undefined)	none (no result: aSyn UTR inh)
O=CNC1CCCc2c1[nH]c1ccc(Cl)cc21 (centres undefined)	none
COc1cccc(N2CCN(C(=O)C3CCN(S(=O)(=O)c4ccc5c(c4)oc(=O)n5C)CC3)CC2)c1	Gli-Sufu antag 61 | Gli antag conf inactive | SufuKO cytotox inactive | Wnt3a counter inactive
CC(Sc1nc2ccccc2c(=O)n1C)C(=O)NC1CCCCC1C (centres undefined)	Gli-Sufu antag 59.2 | Gli antag conf 55.1 | SufuKO cytotox inactive | Wnt3a counter inactive
Cc1nc(N)nc(Nc2ccc(C#N)cc2)c1Br	Gli-Sufu antag 55.5 | Gli antag conf inactive | SufuKO cytotox inactive | Wnt3a counter inactive
Cc1nc2cccc(C)n2c(=O)c1Cl	Gli-Sufu antag 56 | Gli antag conf inactive | SufuKO cytotox inactive | Wnt3a counter inactive
COCCC1CCCCN1C(=O)c1cc(COc2ccc(-n3cncn3)cc2)on1 (centres undefined)	Gli-Sufu antag 58.1 | Gli antag conf 67.5 | SufuKO cytotox inactive | Wnt3a counter 39.9
CCCCNC(=O)Cc1ccc(C)cc1	none
COCC1CCCCN1C(=O)c1cc(COc2ccc3ncccc3c2)on1 (centres undefined)	Gli-Sufu antag 71.8 | Gli antag conf 59.3 | SufuKO cytotox inactive | Wnt3a counter 33.7
COc1ccc(OC)c(C(=O)Cn2c3[n+](c4ccc(C(F)(F)F)cc42)CCCCC3)c1	none
Cc1ccc(C(=O)OCC(=O)N2CCOCC2)cc1	none
Cc1ccccc1C1NC(c2ccccc2C)C([N+](=O)[O-])C(C)(C)C1[N+](=O)[O-] (centres undefined)	none | Gli antag conf inactive | SufuKO cytotox inactive | Wnt3a counter inactive
Cc1c(N)cc(C(=O)N2CCOCC2)cc1[N+](=O)[O-]	Gli-Sufu antag 92.9 | Gli antag conf inactive | SufuKO cytotox inactive | Wnt3a counter inactive
COc1ccc(C(=O)NNC(=S)NC(=O)c2ccc(OC)cc2)cc1	none
Cn1cc(S(=O)(=O)N2CCc3ccccc32)cc1C(=O)NC(C)(C)C	Gli-Sufu antag 61.2 | Gli antag conf 58.1 | SufuKO cytotox 35.1 | Wnt3a counter inactive
CCOc1ccccc1/C=N/NC(=O)c1c(C)nc2ccc(Br)cn12	none
CCC1(C)NC(=O)N(CC(=O)N2N=C(c3ccccc3)CC2c2ccc(OC)cc2)C1=O (centres undefined)	none
Cc1ccc(NC(=O)/C(=C\c2cccc([N+](=O)[O-])c2)NC(=O)c2cccs2)cc1	none
CCCCOC(=O)NC1CCc2cc(OC)c(OC)c(OC)c2-c2ccc(SC)c(=O)cc21 (centres undefined)	Gli-Sufu antag 63.7 (no result: aSyn UTR inh, 697 NFkB inh, Jurkat NFkB inh, CSC inhib, Mdm2-MdmX inh) | Gli antag conf 53.5 | SufuKO cytotox 63.8 | Wnt3a counter inactive
COc1cccc(O)c1CN1CCC(C(=O)Nc2ccc(Oc3cccnc3)cc2)CC1	none | Gli antag conf inactive | SufuKO cytotox inactive | Wnt3a counter inactive
Cc1cc(NC(=O)COC(=O)C2=NN(c3ccccc3)C(=O)CC2)c([N+](=O)[O-])cc1C	none (no result: aSyn UTR inh)
COc1ccc(/C=C/C(=O)Nc2ccccc2C(F)(F)F)cc1OC	none
Oc1ccc(N=Nc2ccccc2-c2nn[nH]n2)c(O)c1	none (no result: CSC inhib)
COc1cc(C(=O)NNC(=S)NC(=O)c2ccc(F)cc2)cc(OC)c1OC	Gli-Sufu antag 57.1 | Gli antag conf inactive | SufuKO cytotox inactive | Wnt3a counter inactive
COc1ccc(Nc2ncnc3ccccc23)c(OC)c1	none
O=C(Nc1ccccc1O)c1nc(Cl)ccc1Cl	none | Gli antag conf inactive | SufuKO cytotox inactive | Wnt3a counter inactive
Cc1ccc(-n2nnnc2SCC(=O)N2CC(=O)Nc3ccccc32)cc1	none
COc1ccc(CCN2CC(C(=O)O)CC2=O)cc1 (centres undefined)	Gli-Sufu antag 96.1 | Gli antag conf inactive | SufuKO cytotox inactive | Wnt3a counter inactive
COc1ccc(NC(=O)c2cc(-c3ccncc3)nc3ccccc23)c(OC)c1	none (no result: aSyn UTR inh, CSC inhib)
O=C(COc1ccc(Cl)cc1Cl)NC(=S)N1CCCc2ccccc21	none | Gli antag conf inactive | SufuKO cytotox inactive | Wnt3a counter inactive
CC(NC(=O)CSc1nnnn1C1CC1)c1ccccc1Br (centres undefined)	none (no result: aSyn UTR inh)
Cc1oc(-c2ccc(Cl)cc2)nc1CN1CCC(C(=O)NCCCN2CCOCC2)CC1	none
CC1(C)CC2CC(C)(CN2c2ncnc3ccccc23)C1 (centres undefined)	none | Gli antag conf inactive | SufuKO cytotox inactive | Wnt3a counter inactive
Cc1cc(C)nc(/N=C(\N)Nc2ccc(CC(=O)OC(C)C)cc2)n1	Gli-Sufu antag 64.6 | Gli antag conf 48.1 | SufuKO cytotox 37.9 | Wnt3a counter inactive
COC(/C(=N/O)c1ccc(Cl)cc1)c1ccccc1 (centres undefined)	Gli-Sufu antag 64 | Gli antag conf 60 | SufuKO cytotox 30 | Wnt3a counter 34
CCN(CC)S(=O)(=O)c1ccc(C)c(NC(=S)N2CCN(C/C=C/c3ccccc3)CC2)c1	Gli-Sufu antag 65.7 (no result: CSC inhib) | Gli antag conf inactive | SufuKO cytotox 31.2 | Wnt3a counter inactive
Cc1nc2sccn2c1-c1csc(NCc2ccccc2)n1	Gli-Sufu antag 55.7 | Gli antag conf 50.0 | SufuKO cytotox inactive | Wnt3a counter inactive
COc1ccc(C2C(C#N)=C(/N=C/N3CCN(C)CC3)OC3=C2C(=O)CC(C)(C)C3)cc1OC (centres undefined)	none
